Records with an inconclusive call do not appear. Entries that show only a call come without a potency. The source made the active and inactive calls. Unless noted, calls follow the shape of the dose curve; as a rule, active = well fitted curve in the direction sought with a large enough effect; inconclusive = small, poorly fitted or top-dose-only effect, or another doubt; inactive = no such curve, though single readings can be large; an effect the other way counts as inactive or inconclusive.
Assays:
[1] = target: Alpha-galactosidase (Coffea arabica) (UniProt Q42656); experiment: Counterscreen for Glucocerebrosidase Inhibitors: qHTS Assay for Coffee Bean alpha-Galactosidase at pH 4.5 (AID 957); also: series mostly up to about 77 µM
Procedure, shortened: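 Quantitative HTS of compounds (0.7 nM to 77 uM) against coffee bean alpha-galactosidase at pH 4.5, measuring 4-methylumbelliferone fluorescence released from 80 uM substrate.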

[2] = target: Alpha-galactosidase (Coffea arabica) (UniProt Q42656); experiment: Counterscreen for Glucocerebrosidase Inhibitors: qHTS Assay for Coffee Bean alpha-Galactosidase at pH 5.9 (AID 998)
Procedure, shortened: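 In 50 mM citric acid pH 5.9 with 0.005% Tween-20, coffee bean enzyme hydrolyses 80 uM 4-MU alpha-D-galactopyranoside over 20 min at RT. Activity is normalized to controls; AC50 comes from Hill-modelled concentration-response data.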

[3] = Validation screen for inhibitors of Lassa infection (AID 463096; calls by dose curve; also: potency is read from the fitted curve at half-maximal effect)
[4] = Inducers of the Endoplasmic Reticulum Stress Response (ERSR) in human glioma: Validation (AID 504836)
Procedure, shortened: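 Stably transfected U87-MG human glioma cells carrying a GRP78-based luminescent sensor were seeded at 1000 cells/well, pin-dosed with compounds and incubated 16 h. Luciferase reagent was then added, and end-point luminescence was read after 10 min at room temperature.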

[5] = qHTS for Inhibitors of the Functional Ribonucleoprotein Complex (vRNP) of Lassa (LASV) Arenavirus: LASV Primary Screen - GLuc reporter signal (AID 1347082; calls by dose curve; tested in HEK293 reporter line; also: series mostly up to about 57 µM; nearly all actives have a fitted effect of over 60% in size)
[6] = qHTS for Inhibitors of the Functional Ribonucleoprotein Complex (vRNP) of Lassa (LASV) Arenavirus: Viability assay - alamar blue signal for LASV Primary Screen (AID 1347083; calls by dose curve; tested in HEK293 reporter line; also: series mostly up to about 57 µM; nearly all actives have a fitted effect of over 80% in size)
[7] = qHTS for Inhibitors of the Functional Ribonucleoprotein Complex (vRNP) of Lymphocytic Choriomeningitis Arenaviruses (LCMV): Viability assay - alamar blue signal for LCMV Primary Screen (AID 1347085; calls by dose curve; tested in HEK293 reporter line; also: series mostly up to about 57 µM; nearly all actives have a fitted effect of over 80% in size)
[8] = target: Nucleoprotein (Lymphocytic choriomeningitis virus (strain Armstrong)) (UniProt P09992); experiment: qHTS for Inhibitors of the Functional Ribonucleoprotein Complex (vRNP) of Lymphocytic Choriomeningitis Arenaviruses (LCMV): LCMV Primary Screen - GLuc reporter signal (AID 1347086; calls by dose curve; also: series mostly up to about 57 µM; nearly all actives have a fitted effect of over 70% in size)
[9] = target: Ubiquitin carboxyl-terminal hydrolase 2 (Homo sapiens) (UniProt O75604); experiment: qHTS Validation Assay for Inhibitors of Ubiquitin-specific Protease USP2a Using CHOP2 as the Reporter (AID 463106); also: potency is read from the fitted curve at half-maximal effect
Procedure, shortened: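 Inhibition is expressed relative to NEM as the full-inhibition control, with concentration-response curves classed by fit quality, magnitude and activity. Enzyme (USP2 core, 10nM) meets 25nM Ub-CHOP2 after compound preincubation; readings are taken at 60min.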

[10] = target: DNA polymerase III PolC-type (Bacillus subtilis (strain 168)) (UniProt P13267); experiment: qHTS Validation Assay for the Inhibitors of DNA Replication in Gram-Positive Bacteria (AID 485295); also: potency is read from the fitted curve at half-maximal effect
Procedure, shortened: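 PicoGreen fluorescence (ex 480–485/em 535–540 nm) reports dsDNA synthesized on ssM13Gori template with dNTPs/NTPs. Enzyme: holoenzyme rebuilt from purified PolC, beta subunit, SSB and primase. Compound preincubated before substrate addition; RT throughout.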

[11] = target: Ubiquitin carboxyl-terminal hydrolase 1 (Homo sapiens) (UniProt O94782); experiment: Inhibitors of USP1/UAF1: Pilot qHTS (AID 504865); also: potency is read from the fitted curve at half-maximal effect; nearly all actives have a fitted effect of over 35% in size
Procedure, shortened: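 1nM USP1/UAF1 + cpd, 15 min RT; start w/ Ub-Rho 150nM final; kinetic FL 480/540 nm, 6 reads q60 s. Buffer 50mM HEPES pH 7.8, 0.5mM EDTA, 1mM TCEP, 0.01% Tween-20, 0.1 mg/ml BSA.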

[12] = HTS Assay for Allosteric Antagonists of the Human D2 Dopamine Receptor: Hit Validation in HTRF (AID 624455);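 also: stable D1 dopamine receptor cell line scored for blocking the D1 response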
Procedure, shortened: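 Validation of hits used D1 receptor stably expressed in cells with HTRF detection of response inhibition; origin screen measured calcium flux following EC80 dopamine in a force-coupled, inducible Hek293 Trex D2 cell line.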

[13] = target: Arylsulfatase A (Homo sapiens) (UniProt P15289); experiment: qHTS screen for enhancers of Arylsulfatase A (ASA1): LOPAC Validation Assay (AID 720538); also: potency is read from the fitted curve at half-maximal effect
Procedure, shortened: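 Read-out: fluorescence at Ex=525/Em=598 nm after 1N NaOH final stop. Patient fibroblasts carrying ASA-I179S had 48h compound exposure, then 14h room-temperature pNCS hydrolysis (0.5mM final) in lysis buffer. Signal increase = enhanced activity.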

Sequence of Nucleoprotein (Lymphocytic choriomeningitis virus (strain Armstrong)) (P09992 whole entry, looked up): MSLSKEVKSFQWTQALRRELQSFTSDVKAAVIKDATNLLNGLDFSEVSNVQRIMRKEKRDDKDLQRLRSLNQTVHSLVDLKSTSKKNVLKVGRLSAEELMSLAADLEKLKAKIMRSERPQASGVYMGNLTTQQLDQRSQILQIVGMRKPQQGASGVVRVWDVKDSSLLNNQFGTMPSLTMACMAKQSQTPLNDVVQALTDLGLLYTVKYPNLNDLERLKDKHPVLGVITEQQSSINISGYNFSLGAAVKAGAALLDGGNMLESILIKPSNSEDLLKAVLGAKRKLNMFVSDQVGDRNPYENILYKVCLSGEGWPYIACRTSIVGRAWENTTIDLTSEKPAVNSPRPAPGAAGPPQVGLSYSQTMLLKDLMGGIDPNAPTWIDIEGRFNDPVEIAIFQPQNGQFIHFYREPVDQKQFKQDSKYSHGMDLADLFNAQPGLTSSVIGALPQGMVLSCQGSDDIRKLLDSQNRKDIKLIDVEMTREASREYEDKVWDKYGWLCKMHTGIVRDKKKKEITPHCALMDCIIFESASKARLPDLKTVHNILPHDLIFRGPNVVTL
Sequence of Alpha-galactosidase (Coffea arabica) (Q42656 whole entry, looked up): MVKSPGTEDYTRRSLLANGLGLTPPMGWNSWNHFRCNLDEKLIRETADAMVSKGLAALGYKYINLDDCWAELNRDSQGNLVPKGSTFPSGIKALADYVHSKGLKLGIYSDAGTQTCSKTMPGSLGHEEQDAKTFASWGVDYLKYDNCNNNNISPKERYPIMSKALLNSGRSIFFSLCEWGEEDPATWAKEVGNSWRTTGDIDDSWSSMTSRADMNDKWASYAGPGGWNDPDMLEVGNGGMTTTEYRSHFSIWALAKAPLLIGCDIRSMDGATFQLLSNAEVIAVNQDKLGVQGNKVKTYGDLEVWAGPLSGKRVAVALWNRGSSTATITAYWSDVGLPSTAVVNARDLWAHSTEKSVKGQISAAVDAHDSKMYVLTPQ
Sequence of DNA polymerase III PolC-type (Bacillus subtilis (strain 168)) (P13267 whole entry, looked up): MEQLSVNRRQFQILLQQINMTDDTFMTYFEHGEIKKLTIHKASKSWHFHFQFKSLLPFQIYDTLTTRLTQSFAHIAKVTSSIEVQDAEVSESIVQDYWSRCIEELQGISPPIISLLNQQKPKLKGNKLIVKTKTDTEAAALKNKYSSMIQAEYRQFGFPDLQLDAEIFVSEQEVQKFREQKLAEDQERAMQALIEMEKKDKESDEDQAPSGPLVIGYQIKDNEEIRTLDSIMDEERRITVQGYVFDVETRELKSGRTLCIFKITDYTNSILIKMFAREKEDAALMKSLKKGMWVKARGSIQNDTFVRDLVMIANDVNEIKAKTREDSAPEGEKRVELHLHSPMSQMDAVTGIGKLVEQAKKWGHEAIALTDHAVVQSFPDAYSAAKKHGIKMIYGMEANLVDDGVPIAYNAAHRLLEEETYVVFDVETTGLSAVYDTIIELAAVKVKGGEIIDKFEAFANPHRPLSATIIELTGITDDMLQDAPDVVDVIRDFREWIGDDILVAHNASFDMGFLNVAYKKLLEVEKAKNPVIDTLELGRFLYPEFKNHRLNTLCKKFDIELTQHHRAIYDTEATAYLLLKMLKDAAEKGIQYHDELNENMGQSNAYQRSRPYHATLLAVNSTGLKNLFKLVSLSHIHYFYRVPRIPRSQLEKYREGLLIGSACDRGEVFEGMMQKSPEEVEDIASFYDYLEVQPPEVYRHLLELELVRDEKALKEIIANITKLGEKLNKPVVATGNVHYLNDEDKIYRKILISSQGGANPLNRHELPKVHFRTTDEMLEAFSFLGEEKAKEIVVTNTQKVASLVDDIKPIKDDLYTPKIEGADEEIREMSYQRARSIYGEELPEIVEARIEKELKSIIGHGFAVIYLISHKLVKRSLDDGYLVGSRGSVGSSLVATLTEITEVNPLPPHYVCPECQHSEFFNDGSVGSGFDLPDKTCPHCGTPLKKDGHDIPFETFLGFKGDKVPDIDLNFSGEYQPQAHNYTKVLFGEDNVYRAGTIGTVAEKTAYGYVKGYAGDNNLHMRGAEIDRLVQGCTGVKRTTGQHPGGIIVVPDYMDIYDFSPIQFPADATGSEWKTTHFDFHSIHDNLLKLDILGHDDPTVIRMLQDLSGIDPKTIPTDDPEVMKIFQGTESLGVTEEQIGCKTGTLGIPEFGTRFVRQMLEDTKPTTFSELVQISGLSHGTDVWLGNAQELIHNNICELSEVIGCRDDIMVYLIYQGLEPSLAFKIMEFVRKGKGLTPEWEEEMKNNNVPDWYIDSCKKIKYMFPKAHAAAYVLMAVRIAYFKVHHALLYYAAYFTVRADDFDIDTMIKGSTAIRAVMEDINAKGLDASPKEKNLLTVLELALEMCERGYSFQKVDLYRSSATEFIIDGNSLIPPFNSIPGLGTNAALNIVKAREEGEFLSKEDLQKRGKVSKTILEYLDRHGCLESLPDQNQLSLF
Sequence of Arylsulfatase A (Homo sapiens) (P15289 whole entry, looked up): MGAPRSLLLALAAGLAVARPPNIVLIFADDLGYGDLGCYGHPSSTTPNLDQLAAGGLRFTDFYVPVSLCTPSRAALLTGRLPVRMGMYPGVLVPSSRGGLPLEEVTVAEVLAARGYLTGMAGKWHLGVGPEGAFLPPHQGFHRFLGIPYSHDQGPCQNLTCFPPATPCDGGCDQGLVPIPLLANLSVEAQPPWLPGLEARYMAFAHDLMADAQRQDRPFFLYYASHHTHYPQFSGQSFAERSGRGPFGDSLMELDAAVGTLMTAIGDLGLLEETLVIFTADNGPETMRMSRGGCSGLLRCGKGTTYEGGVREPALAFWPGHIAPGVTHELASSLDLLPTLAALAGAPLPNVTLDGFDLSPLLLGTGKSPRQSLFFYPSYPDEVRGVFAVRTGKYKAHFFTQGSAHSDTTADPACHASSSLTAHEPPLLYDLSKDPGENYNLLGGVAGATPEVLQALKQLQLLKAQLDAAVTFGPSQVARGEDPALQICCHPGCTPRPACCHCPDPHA
Sequence of Ubiquitin carboxyl-terminal hydrolase 2 (Homo sapiens) (O75604 whole entry, looked up): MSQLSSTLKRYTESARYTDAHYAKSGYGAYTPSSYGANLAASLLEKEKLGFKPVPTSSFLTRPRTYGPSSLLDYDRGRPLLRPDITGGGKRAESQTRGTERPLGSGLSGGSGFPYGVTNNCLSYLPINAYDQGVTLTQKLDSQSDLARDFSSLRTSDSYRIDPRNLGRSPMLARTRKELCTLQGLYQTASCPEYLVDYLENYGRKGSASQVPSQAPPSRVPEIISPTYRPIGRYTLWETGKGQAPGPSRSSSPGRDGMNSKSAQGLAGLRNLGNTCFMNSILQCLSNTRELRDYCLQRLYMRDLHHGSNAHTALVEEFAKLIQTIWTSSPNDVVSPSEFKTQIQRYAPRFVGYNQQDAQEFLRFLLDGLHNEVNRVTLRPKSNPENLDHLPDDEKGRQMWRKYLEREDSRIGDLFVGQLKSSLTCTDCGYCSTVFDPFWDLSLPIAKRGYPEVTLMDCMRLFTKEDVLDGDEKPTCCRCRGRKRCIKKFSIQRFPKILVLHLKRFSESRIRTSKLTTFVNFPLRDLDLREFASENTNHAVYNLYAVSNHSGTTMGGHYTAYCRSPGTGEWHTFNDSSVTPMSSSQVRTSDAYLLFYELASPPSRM
Sequence of Ubiquitin carboxyl-terminal hydrolase 1 (Homo sapiens) (O94782 whole entry, looked up): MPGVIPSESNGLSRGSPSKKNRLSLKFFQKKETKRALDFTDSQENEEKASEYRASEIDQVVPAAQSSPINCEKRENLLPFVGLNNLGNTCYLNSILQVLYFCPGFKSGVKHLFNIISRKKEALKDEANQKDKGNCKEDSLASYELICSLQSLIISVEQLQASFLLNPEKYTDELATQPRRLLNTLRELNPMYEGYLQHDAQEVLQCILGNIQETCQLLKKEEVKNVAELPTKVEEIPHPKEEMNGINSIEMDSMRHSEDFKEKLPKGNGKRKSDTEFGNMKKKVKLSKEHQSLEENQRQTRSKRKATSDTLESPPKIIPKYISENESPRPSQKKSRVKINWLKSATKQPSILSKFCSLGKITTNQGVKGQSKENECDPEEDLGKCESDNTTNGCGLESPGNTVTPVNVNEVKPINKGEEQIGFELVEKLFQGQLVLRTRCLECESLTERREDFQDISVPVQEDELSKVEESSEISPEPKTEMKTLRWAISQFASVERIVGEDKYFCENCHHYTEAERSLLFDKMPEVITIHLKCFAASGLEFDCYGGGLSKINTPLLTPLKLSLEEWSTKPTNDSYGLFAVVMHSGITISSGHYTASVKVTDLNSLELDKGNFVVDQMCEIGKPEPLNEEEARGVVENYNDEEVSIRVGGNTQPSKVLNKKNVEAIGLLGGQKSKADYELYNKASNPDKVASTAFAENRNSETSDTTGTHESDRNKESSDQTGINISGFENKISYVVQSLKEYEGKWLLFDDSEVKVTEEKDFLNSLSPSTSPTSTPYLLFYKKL

| Compound | outcome [1] | outcome [2] | Potency [3] | outcome [4] | Potency [5] | Potency [6] | Potency [7] | Potency [8] | Potency [9] | Potency [10] | Potency [11] | outcome [12] | Potency [13] |
| --- | --- | --- | --- | --- | --- | --- | --- | --- | --- | --- | --- | --- | --- |
| Cn1c(=O)c2[nH]c(-c3ccccc3)nc2n(C)c1=O | inactive | inactive | inactive | inactive | inactive | inactive | inactive | inactive | – | – | – | – | – |
| CCN(CC)CCOC(=O)c1cc(Cl)c(N)cc1OC | inactive | inactive | inactive | inactive | inactive | inactive | inactive | inactive | – | – | – | – | – |
| N#C/C(=C\c1ccc(O)c(O)c1)C(=O)c1ccc(O)c(O)c1 | inactive | inactive | inactive | inactive | inactive | inactive | inactive | inactive | – | – | – | – | – |
| O=c1[nH]c2cc(Cl)ccc2c(O)c1-c1ccc(Oc2ccccc2)cc1 | inactive | inactive | inactive | inactive | inactive | inactive | inactive | inactive | – | – | – | – | – |
| O=C(O)C1CCNCC1 | inactive | inactive | inactive | inactive | inactive | inactive | inactive | inactive | – | – | – | – | – |
| CCCCCCC/C=C\CCCCCCCCC(=O)O | inactive | inactive | inactive | inactive | inactive | inactive | inactive | inactive | – | – | – | – | – |
| Fc1ccc(C(OCCCc2cnc[nH]2)c2ccc(F)cc2)cc1 | inactive | inactive | inactive | inactive | inactive | inactive | inactive | inactive | – | – | – | – | – |
| CCCCCCCCCCC/C=C\C(C)(C)/C=C\CCCC(=O)O | inactive | inactive | inactive | inactive | inactive | inactive | inactive | inactive | – | – | – | – | – |
| NC(=O)CNCCC(c1ccccc1)c1ccccc1 | inactive | inactive | inactive | inactive | inactive | inactive | inactive | inactive | – | – | – | – | – |
| O=c1[nH]c2cc([N+](=O)[O-])c([N+](=O)[O-])cc2[nH]c1=O | inactive | inactive | inactive | inactive | inactive | inactive | inactive | inactive | – | – | – | – | – |
| O=C(O)C1=CCCN(CCON=C(c2ccccc2)c2ccccc2)C1 | inactive | inactive | inactive | inactive | inactive | inactive | inactive | inactive | – | – | – | – | – |
| COc1cc(CC(=O)O)ccc1O | inactive | inactive | inactive | inactive | inactive | inactive | inactive | inactive | – | – | – | – | – |
| NS(=O)(=O)c1cccc2c1c([N+](=O)[O-])cc1nc(O)c(O)nc12 | inactive | inactive | inactive | inactive | inactive | inactive | inactive | inactive | – | – | – | – | – |
| COC(=O)[C@H](NC(=O)c1cc(-c2ccccc2)nc2ccccc12)c1ccccc1 | inactive | inactive | inactive | inactive | inactive | inactive | inactive | inactive | – | – | – | – | – |
| O=C(O)c1cccnc1C(=O)O | inactive | inactive | inactive | inactive | inactive | inactive | inactive | inactive | – | – | – | – | – |
| C[C@H](NC(=O)/C(C#N)=C/c1ccc(O)c(O)c1)c1ccccc1 | inactive | inactive | inactive | inactive | inactive | inactive | inactive | inactive | – | – | – | – | – |

| Compound | outcome [1] | outcome [2] | Potency [3] | outcome [4] | Potency [5] | Potency [6] | Potency [7] | Potency [8] | Potency [9] | Potency [10] | Potency [11] | outcome [12] | Potency [13] |
| --- | --- | --- | --- | --- | --- | --- | --- | --- | --- | --- | --- | --- | --- |
| C#CCn1c(=O)c2c(ncn2C)n(C)c1=O | inactive | inactive | inactive | inactive | inactive | inactive | inactive | inactive | – | – | – | – | – |
| c1ccc2c(c1)CC(N1CCN(c3cccc4c3OCCO4)CC1)C2 | inactive | inactive | inactive | inactive | inactive | inactive | inactive | inactive | – | – | – | – | – |
| O=C(N[C@@H](Cc1ccccc1)C(=O)CCl)OCc1ccccc1 | inactive | inactive | 6.31 µM (active) | inactive | inactive | inactive | inactive | inactive | – | – | – | – | – |
| Fc1ccc(CN(C2=NCCN2)c2c(Cl)cccc2Cl)cc1 | inactive | inactive | inactive | inactive | inactive | inactive | inactive | inactive | – | – | – | – | – |
| Cc1cc2c(cc1Cl)N(C(=O)Nc1ccnc3ccccc13)CC2 | inactive | inactive | inactive | inactive | inactive | inactive | inactive | inactive | – | – | – | – | – |
| O=C(O)/C=C/c1ccc(O)c(O)c1 | inactive | inactive | inactive | inactive | inactive | inactive | inactive | inactive | – | – | – | – | – |
| N.N.N.N.N.N.N.N.N.N.N.N.N.N.O.O.[Ru+4].[Ru+5].[Ru+5] | – | – | – | inactive | inactive | inactive | inactive | inactive | 14.7 µM (active) | 16.8 µM (active) | 44.7 µM (active) | inactive | 12 µM (active) |
| CC[C@H](NC(=O)c1c(C)c(-c2ccccc2)nc2ccccc12)c1ccccc1 | inactive | inactive | inactive | – | inactive | inactive | inactive | inactive | – | – | – | – | – |
| O=C1/C(=C/c2ccsc2)CC/C1=C\c1cccs1 | – | – | – | inactive | inactive | inactive | inactive | inactive | – | – | – | – | – |
| COc1cccc(C(=O)NCCN2CCN(c3ccc(Cl)cc3)CC2)c1 | inactive | inactive | inactive | – | inactive | inactive | inactive | inactive | – | – | – | – | – |
| CN(C)C(N)=NCCC[C@H](N)C(=O)O | inactive | inactive | inactive | – | inactive | inactive | inactive | inactive | – | – | – | – | – |
| CC(C)NC[C@H](O)COc1ccc(CC(N)=O)cc1 | inactive | inactive | inactive | inactive | inactive | inactive | inactive | inactive | – | – | – | – | – |
| CC(N)(Cc1ccc(O)cc1)C(=O)O (configuration not stated) | – | – | – | inactive | inactive | inactive | inactive | inactive | – | – | – | – | – |
| N.N.O=C(O)C1(C(=O)O)CCC1.[Pt] | inactive | inactive | inactive | – | inactive | inactive | inactive | inactive | – | – | – | – | – |
| CCCOC(=O)c1c(-c2ccccc2)nc(CC)c(C(=O)SCC)c1CCC | inactive | inactive | inactive | – | inactive | inactive | inactive | inactive | – | – | – | – | – |
| CCCn1c(=O)c2[nH]c(-c3ccc(S(=O)(=O)O)cc3)nc2n(CCC)c1=O | inactive | inactive | inactive | inactive | inactive | inactive | inactive | inactive | – | – | – | – | – |
